One assay has as its system MCC-26. As to the kind of experiment: qHTS assay to identify novel small-molecules to repurpose for Merkel cell carcinoma treatment (AID 1296009). Also: nearly all actives have a fitted effect of over 60% in size. Particulars: MCC and control cell lines, CellTiter-Glo viability, 72 h; series mostly up to 46 µM. In outline: (§1)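 qHTS format: cells treated with library compounds in DMSO across 8 (NPC) or 11 (MIPE) concentrations. Readout after 72 hr at 37 degree celsius was CellTiter-Glo luminescence.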
In general terms: In qHTS, concentration-response curves come from the screen itself.

A further assay concerns MKL-1. The description is as above. Particulars: MCC and control cell lines, CellTiter-Glo viability, 72 h; series mostly up to 46 µM. In outline:
as §1
A general note: In ATP-based viability assays light output follows the ATP content of the culture.

For a further assay, the system named is MKL-2. Described as above. Particulars: MCC and control cell lines, CellTiter-Glo viability, 72 h; series mostly up to 46 µM. A digest of the protocol:
as §1

The subject of the next assay is NIH3T3. Described as above. Particulars: MCC and control cell lines, CellTiter-Glo viability, 72 h; at 44.8 µM (top of the series) unless noted. In outline: as §1
In the next assay the test system is UISO. The assay is described as above. Particulars: MCC and control cell lines, CellTiter-Glo viability, 72 h; series mostly up to 46 µM. In outline:
as §1

The test system of the next assay is WaGa. The description is as above. Particulars: MCC and control cell lines, CellTiter-Glo viability, 72 h; series mostly up to 46 µM. A digest of the protocol:
as §1

Another assay deals with CAOV3. As to the kind of experiment: Primary qHTS to identify gynecologic anti-cancer compounds using libraries of approved drugs and bioactive compounds (AID 1345084). Also: nearly all actives have a fitted effect of over 55% in size. Particulars: Gynecologic cancer cell panel viability, ATPlite luminescence, 48 h; series mostly up to 57.5 µM. In outline:
(§2)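 Five-point cytotoxicity, 48 h drug exposure at 37 C, 5% CO2, on cells seeded 16 h beforehand. ATP content read by ATPlite luminescence.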

Another assay has as its system CASKI. Described as above. Particulars: Gynecologic cancer cell panel viability, ATPlite luminescence, 48 h; series mostly up to 57.5 µM. A digest of the protocol: as §2
The test system of the next assay is Es-2. The description is as above. Particulars: Gynecologic cancer cell panel viability, ATPlite luminescence, 48 h; series mostly up to 57.5 µM. A digest of the protocol:
as §2

Another assay concerns HeLa. The assay is described as above. Particulars: Gynecologic cancer cell panel viability, ATPlite luminescence, 48 h; series mostly up to 57.5 µM. A digest of the protocol: as §2
The next assay concerns Hek293T. Described as above. Particulars: Gynecologic cancer cell panel viability, ATPlite luminescence, 48 h, control line for the selectivity index; series mostly up to 57.5 µM. In outline: as §2
Another assay relates to OV90. The assay is described as above. Particulars: Gynecologic cancer cell panel viability, ATPlite luminescence, 48 h; series mostly up to 57.5 µM. A digest of the protocol:
as §2

Another assay relates to PA-1. The description is as above. Particulars: Gynecologic cancer cell panel viability, ATPlite luminescence, 48 h; series mostly up to 57.5 µM. In outline:
as §2

Another assay has as its system SKOV3. Described as above. Particulars: Gynecologic cancer cell panel viability, ATPlite luminescence, 48 h; series mostly up to 57.5 µM. In outline:
as §2

For a further assay, the system named is Tov-21-G. Described as above. Particulars: Gynecologic cancer cell panel viability, ATPlite luminescence, 48 h; series mostly up to 57.5 µM. A digest of the protocol:
as §2

The subject of another assay is Tov112D. The description is as above. Particulars: Gynecologic cancer cell panel viability, ATPlite luminescence, 48 h; series mostly up to 57.5 µM. A digest of the protocol: as §2
Assay [1] in a line: Drug repurposing screens with cells derived from glioblastoma tumor samples (AID 1345199). Also: nearly all actives have a fitted effect of over 40% in size. Also: potency is read from the fitted curve at half-maximal effect. Particulars: GBM patient neurospheres viability, ATP luminescence, 48 h. In outline:
(§3)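 Four patient lines of CD133+ GBM neurospheres were screened at several concentrations; hits were retested in those lines plus three slower-growing GBM lines, using 48-hour treatment and ATP-based viability.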

For another assay, the system named is astro. The description is as above. Particulars: viability, ATP luminescence, 48 h; series mostly up to 45.9 µM. A digest of the protocol: as §3
A further assay has as its system JEG-3. As to the kind of experiment: Primary qHTS to identify gynecologic anti-cancer compounds using libraries of approved drugs and bioactive compounds (AID 1345084). Also: nearly all actives have a fitted effect of over 55% in size. Particulars: Gynecologic cancer cell panel viability, ATPlite luminescence, 48 h; series mostly up to 57.5 µM. In outline:
as §2

Another assay has as its system C33A. The description is as above. Particulars: Gynecologic cancer cell panel viability, ATPlite luminescence, 48 h; series mostly up to 57.5 µM. In outline: as §2
[2] abbreviates: at 45.9 µM (top of the series), tumour line B.
The mark [3] stands for this setting: at 45.9 µM (top of the series), tumour line D.
Where [4] appears, read: at 46.1 µM (top of the series), tumour line C.

Consider 7 molecules from PubChem BioAssay (NCATS).

Molecules are shown by their SMILES. Results filed as inconclusive are left out. Unmarked numbers belong to inactive results. Calls of active or inactive are those of the source. Calls follow the shape of the dose curve; as a rule, active = well fitted curve in the direction sought with a large enough effect; inconclusive = small, poorly fitted or top-dose-only effect, or another doubt; inactive = no such curve, though single readings can be large; an effect the other way counts as inactive or inconclusive.
% is scaled to controls: 0 for no effect and ±100 for the full control effect.

On to `CCc1cc(C(N)=S)ccn1`, for which the Potency entry in the assay with MCC-26, in the assay on MKL-1, with MKL-2, in the assay on UISO, in the assay with WaGa and in the assay with CAOV3 was “inactive” in each case. Besides, the Potency entry with CASKI, in the assay on Es-2, in the assay with HeLa, with Hek293T, in the assay with OV90 and in the assay with PA-1 was “inactive” each time. Also, the Potency entry in the assay on SKOV3, in the assay on Tov-21-G, in the assay with Tov112D and with astro was “inactive” throughout. Besides, the result with NIH3T3 was inactive. Moreover, the activity, negative = cell killing in assay [1] (setting [2]) is -9.3%; in assay [1] (setting [3]), -29.7%; in assay [1] (setting [4]), -26.9%.

On to `Cc1cc(NS(=O)(=O)c2ccc(N)cc2)no1`, for which the Potency entry in the assay with MCC-26, in the assay on MKL-1, in the assay with MKL-2, in the assay with UISO, in the assay with WaGa and in the assay with CAOV3 was “inactive” throughout. In addition, the Potency entry with CASKI, in the assay with Es-2, in the assay with HeLa, with Hek293T, with JEG-3 and in the assay on OV90 was “inactive” in each case. For the same molecule, the Potency entry in the assay on PA-1, in the assay on SKOV3, in the assay on Tov-21-G, with Tov112D and in the assay with astro was “inactive” each time. The outcome in the assay with NIH3T3 was inactive. Besides, the activity, negative = cell killing in assay [1] (setting [2]) is 0.277%; in assay [1] (setting [3]), -26.8%; in assay [1] (at 46 µM (top of the series), tumour line A) it was -6.57%; in assay [1] (setting [4]), 7.15%.

Take `CCN(CC)CCn1c(=O)c(Cc2ccc(OC)cc2)nc2ccccc21`: the Potency result in the assay with MCC-26, in the assay with MKL-1, in the assay on MKL-2, with UISO, in the assay on WaGa and with astro was “inactive” throughout. Besides, the result in the assay with NIH3T3 was inactive. The activity, negative = cell killing is -5.87% in assay [1] (setting [2]), -15.6% in [1] (setting [3]) and 14.7% in [1] (setting [4]). Moreover, the Potency in assay [1] (tumour line A) is 10 µM (active).

On to `CC1=C(C(=O)O)N2C(=O)[C@@H](NC(=O)C(N)c3ccccc3)[C@H]2SC1` (stereo partly drawn), for which the Potency result in the assay with MCC-26, in the assay on MKL-1, with MKL-2, in the assay on UISO and in the assay with WaGa was “inactive” in each case. In the assay with NIH3T3, the outcome was inactive.

Turning to `CN(C)CCc1c[nH]c2ccc(C[C@H]3COC(=O)N3)cc12`, the Potency entry with MCC-26, in the assay with MKL-1, with MKL-2, with UISO, in the assay with WaGa and with C33A was “inactive” throughout. For the same molecule, the Potency result with CAOV3, with CASKI, with Es-2, in the assay on HeLa, in the assay on Hek293T and in the assay on JEG-3 was “inactive” throughout. Further, the Potency entry in the assay with OV90, with PA-1, in the assay with SKOV3, in the assay with Tov-21-G, in the assay on Tov112D and in the assay with astro was “inactive” each time. The call in the assay with NIH3T3 was inactive. For the same molecule, the activity, negative = cell killing in assay [1] (setting [2]) is -19.9%; in assay [1] (setting [3]), -11%; in assay [1] (setting [4]) it was 4.56%.

For the molecule `C[C@]12C=CC(=O)C=C1CC[C@@H]1[C@@H]2C(=O)C[C@@]2(C)[C@H]1CC[C@]2(O)C(=O)CO`, the Potency entry in the assay on MCC-26, in the assay with MKL-1, in the assay on MKL-2, in the assay with UISO, in the assay on WaGa and in the assay with C33A was “inactive” throughout. The Potency entry with CAOV3, in the assay with CASKI, with Es-2, in the assay on Hek293T, in the assay on JEG-3 and in the assay on OV90 was “inactive” throughout. Further, the Potency entry in the assay with PA-1, in the assay on SKOV3, in the assay on Tov-21-G, in the assay with Tov112D and in the assay on astro was “inactive” each time. Besides, the molecule was called inactive in the assay on NIH3T3. The results for the activity, negative = cell killing in assay [1] (setting [2]), in [1] (setting [3]) and in [1] (setting [4]) were -6.23%, 5.45% and -7.06%, respectively.

In the case of `NC(=O)c1cccc(N)c1`, the Potency result in the assay with MCC-26, in the assay with MKL-1, in the assay on MKL-2, in the assay on UISO and in the assay on WaGa was “inactive” in each case. Moreover, the outcome with NIH3T3 was inactive.
